Most compounds without a hit are left out; they make up all but 7.8% or so of the library.
NOMO-1 viab – STK33 inhibitor candidate reducing NOMO-1 cell viability | inhibition, % (concentration not given with the values) | AID 2330 | hit rate 7.5% among 37,000 | NOMO-1 AML viability, CellTiter-Glo luminescence, 72 h; in the data active = inhibition above about 80%; inconclusive = no clear call, values can overlap the other calls
MITF inh – blocks MITF activity; TRPM1 promoter luciferase, luminescence, 24 h; inhibition, % (no concentration beside the values); hit rate 0.28% among 37,000; AID 2240; in the data active = inhibition above about 85%; inconclusive = no clear call, values can overlap the other calls; inactive = below about 68%;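 also: human melanocyte line stably carrying TRPM1 promoter luciferase reporter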
Hedgehog inh – blocks Sonic Hedgehog signaling | hit rate 2.1% among 22,000 | Shh-LIGHT2 Gli-luciferase reporter, 30 h | inhibition, % (no concentration beside the values);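 active = mean inhibition across valid replicates above about 65%, limit read from the data; inconclusive = mean under the limit, yet half or more replicates past it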;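 also: pathway switched on by Shh-conditioned medium diluted 1 in 25 in low serum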
An asterisk follows results filed as active; ? = inconclusive; nt = no result shown.

SMILES	NOMO-1 viab	MITF inh	Hedgehog inh
Cc1ccc(S(=O)(=O)N(C)C[C@H]2Oc3ccc(NC(=O)Nc4ccc(C(F)(F)F)cc4)cc3C(=O)N([C@@H](C)CO)C[C@@H]2C)cc1	-5.2	-7.2	nt
C[C@@H]1CN([C@@H](C)CO)C(=O)c2cc(NS(=O)(=O)c3ccc(Cl)cc3)ccc2O[C@H]1CN(C)Cc1ccccc1	28.2	0.9	13.3
CC1=CS(=O)(=O)CC1SC(=S)NC(C)C (stereo unspecified)	?	-1.4	7.4
COc1ccccc1NC(=O)/C=C\c1ccco1	107.2*	-60.6	67.8*
C[C@H]1CN([C@@H](C)CO)C(=O)c2cc(NC(=O)Cc3cn(C)c4ccccc34)ccc2O[C@H]1CN(C)Cc1ccc(Oc2ccccc2)cc1	31.4	21.4	nt
CS(=O)(=O)N(CC(=O)Nc1ccc(Oc2ccccc2)cc1)c1ccc2c(c1)OCCO2	28.9	-73.2	nt
Cc1c(C)c(C)c(C(=O)/C=N/N)c(C)c1C	1.9	11.0	-8.1
COC(=O)c1cc(Cc2ccccc2)sc1NC(=O)c1cc(-c2cccnc2)nc2ccccc12	9.3	-4.5	nt
Cc1ccc(C(=O)CSc2nnc(-c3cccc(F)c3)n2-c2ccccc2)c(C)c1	34.2	22.3	nt
COc1ccc(NC(=O)Nc2ccc3c(c2)CC(=O)N([C@H](C)CO)C[C@H](C)[C@H](CN(C)Cc2ccc(C(F)(F)F)cc2)O3)cc1	60.5	2.5	-47.0
C[C@@H]1CN([C@@H](C)CO)C(=O)c2cccc(NC(=O)Nc3ccc4c(c3)OCO4)c2O[C@H]1CN(C)Cc1ccc(Cl)c(Cl)c1	102.4*	41.2	12.1
C[C@H]1CN([C@@H](C)CO)C(=O)c2cc(NC(=O)Cc3cn(C)c4ccccc34)ccc2O[C@H]1CN(C)Cc1ccc2c(c1)OCO2	72.9	3.6	nt
c1ccc(CN(CCN(Cc2ccccn2)Cc2ccccn2)Cc2ccccn2)nc1	98.4*	88.1*	-180.7
CC(=O)c1c(C)oc2ccc(N(C(=O)c3ccncc3)S(=O)(=O)c3ccc(F)cc3)cc12	31.1	24.8	nt
Cc1ccc(S(=O)(=O)N(C)C[C@@H]2Oc3ccc(NC(=O)NC4CCCCC4)cc3CC(=O)N([C@@H](C)CO)C[C@@H]2C)cc1	116.2*	42.8	nt
O=C(CCCOc1ccc(Cl)cc1Cl)Nc1ccc2c(c1)C(=O)NC2=O	26.9	-14.1	nt
C[C@@H]1CN([C@@H](C)CO)C(=O)c2cc(NC(=O)Nc3ccc4c(c3)OCO4)ccc2O[C@H]1CN(C)Cc1ccc(-c2ccccc2)cc1	115.5*	19.8	nt
Cc1ccc2c(C)c(C(=O)Nc3sc4c(c3C(=O)NCC3CCCO3)CCC4)oc2c1 (stereo unspecified)	35.3	-13.0	nt
C[C@@H]1CN([C@@H](C)CO)C(=O)c2cc(NS(=O)(=O)c3ccccc3)ccc2O[C@H]1CN(C)Cc1ccc(-c2ccccc2)cc1	48.9	23.1	nt
Cc1ccc(S(=O)(=O)N(C)C[C@@H]2Oc3c(NC(=O)Nc4ccccc4)cccc3C(=O)N([C@@H](C)CO)C[C@@H]2C)cc1	20.9	10.1	106.6*
Cc1ccc(NC(=O)CSc2nc3sc4c(c3c(=O)n2-c2ccccc2)CCCC4)c(C)c1	59.5	-3.4	nt
COC(=O)c1sc(=S)sc1C(=O)OC	95.8*	-10.3	8.5
Cc1cc(=O)[nH]c(SCCOc2cccc(Br)c2)n1	-15.2	-14.1	nt
C[C@@H]1CN([C@@H](C)CO)C(=O)c2cccc(NC(=O)Nc3ccc4c(c3)OCO4)c2O[C@@H]1CN(C)CC1CCCCC1	15.0	-36.4	-63.8
C[C@H]1CN([C@@H](C)CO)C(=O)c2cc(NC(=O)Nc3ccc4c(c3)OCO4)ccc2O[C@@H]1CN(C)Cc1ccc2c(c1)OCO2	26.8	1.6	23.4
SMILES	NOMO-1 viab	MITF inh	Hedgehog inh
O=C(CC1(O)C(=O)N(Cc2cccc3ccccc23)c2ccccc21)c1ccco1 (stereo unspecified)	110.9*	20.7	nt
CC(C)NC(=O)Nc1ccc2c(c1)CC(=O)N([C@@H](C)CO)C[C@@H](C)[C@@H](CN(C)S(=O)(=O)c1ccc(Cl)cc1)O2	60.2	-7.4	23.1
O=C1CC2(CCCC2)C(=O)N1c1cc(C(F)(F)F)cc(C(F)(F)F)c1	17.9	22.6	6.5
COc1cc(NC(=O)COc2ccc(Cl)cc2Cl)c2ncccc2c1	48.6	28.2	nt
CCc1cccc(C)c1NC(=O)CSc1nc2ccccc2c(=O)n1-c1cccc2ccccc12	?	21.3	nt
COC(=O)Nc1nc2ccc(-c3n[nH]c(=O)c4ccccc34)cc2[nH]1	107.9*	-8.2	-16.1
COc1ccc([N+](=O)[O-])cc1NC(=O)CN(c1ccc(I)cc1)S(C)(=O)=O	19.0	37.0	nt
Cc1ccc(NC(=O)CSc2nc3cc(Cl)ccc3s2)c(C)c1	24.8	-7.6	nt
C[C@@H]1CN([C@H](C)CO)C(=O)c2cccc(NC(=O)c3ccc(-c4nccs4)cc3)c2O[C@H]1CN(C)S(=O)(=O)c1ccc(Cl)cc1	6.7	7.7	75.5*
CCn1c(SCC(=O)Nc2c(C)cccc2C)nnc1-c1cnccn1	-3.5	-21.1	nt
COC(=O)c1ccccc1NC(=O)CN(c1cccc(F)c1)S(C)(=O)=O	-4.5	-7.7	nt
COC(=O)c1c(NC(=S)NCCn2cc(Br)cn2)sc2c1CCC2	25.5	36.2	nt
C[C@@H]1CN([C@@H](C)CO)C(=O)c2cc(NS(=O)(=O)c3ccc(Cl)cc3)ccc2O[C@@H]1CN(C)Cc1ccc(-c2ccccc2)cc1	123.3*	36.5	-6.0
C[C@@H]1CN([C@H](C)CO)C(=O)c2cccc(NC(=O)NC3CCCCC3)c2O[C@H]1CN(C)Cc1ccccc1	114.6*	54.4	21.0
COc1ccc(CCn2cnc3oc(-c4ccccc4)c(-c4ccccc4)c3c2=N)cc1OC	-2.7	11.1	-9.1
COC(=O)c1sc(NC(=O)COc2ccc(C(C)C)cc2)c(C#N)c1C	45.7	10.6	nt
C[C@@H]1CN([C@H](C)CO)C(=O)c2cccc(NC(=O)NC3CCCCC3)c2O[C@@H]1CN(C)Cc1ccc(Oc2ccccc2)cc1	59.9	1.5	7.1
COC(=O)COc1cccc(NC(=O)c2ccccc2F)c1	121.5*	-5.5	nt
O=C(N=S1CCN(C(=O)c2ccc(Cl)cc2)CC1)c1ccc(Cl)cc1	17.6	6.2	3.8
COc1ccc2c(c1)C(C)(CC#N)C(=O)N2C (stereo unspecified)	-0.6	-2.1	-20.9
CC(C)(C)C1CCc2c(sc(NC(=O)CSc3n[nH]c(-c4ccco4)n3)c2C#N)C1 (stereo unspecified)	15.5	-103.1	nt
CCOc1ccc(NC(=O)CSc2nnc(-c3cccs3)n2C)cc1	2.3	-11.5	nt
C[C@@H]1CN([C@H](C)CO)C(=O)Cc2cc(N(C)C)ccc2O[C@@H]1CN(C)Cc1ccc(C(=O)Nc2ccccc2N)cc1	139.7*	64.9	nt
CCN1C(=O)/C(=C/C=C2\Sc3ccc(Cl)cc3N2C)SC1=S	5.7	-24.2	23.3
CS(=O)(=O)N(CC(=O)Nc1cccc([N+](=O)[O-])c1)c1ccc2c3c(cccc13)CC2	25.6	29.8	nt

Assay outcomes (PubChem BioAssay)
